Measured values taken from PubChem BioAssay AID588413 (Sanford-Burnham Center for Chemical Genomics, 2011).
About 2,500 (0.74%) of roughly 340,000 compounds were called active. The entries come from a sample that favours actives as a whole. Unmarked numbers belong to inactive results.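 How the source made its calls: active means inhibition above about 55% (limit read from the data); inactive means the rest.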

Experiment: blockers of Gli reporter signaling – luciferase luminescence, Sufu-KO-LIGHT cells, uHTS, primary screen (AID 588413);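 further: 0% = DMSO-treated cells and 100% = wells with medium but no cells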
Conditions: Sufu-KO-LIGHT fibroblasts, at 5 µM, stronger effect = higher value

Question: Which inhibition does the source give for `Cn1c(=O)n(C)c2cc(CNc3ccc(N4CCOCC4)c(C(=O)O)c3)ccc21` here?
Answer: 5.36%

Question: For `N=c1c2c3c(sc2nc2n1CCCCC2)CCCC3`, which inhibition is on record?
Answer: -5.48%

Question: Which inhibition does the source give for `CN(CC(=O)NC(=O)Nc1ccccc1F)Cc1ccccc1` here?
Answer: -0.74%

Question: With `CCOC(=O)c1cnc(-n2nc(C)cc2C)nc1NNc1cc(C)nc(-c2ccccc2)n1` as the compound, how does the inhibition read?
Answer: 80% (active)

Question: Which inhibition does the source give for `COc1ccccc1CN1CCN(C(c2ccccc2)c2ccccc2)CC1` here?
Answer: 25.4%

Question: For `CCCCn1c(SCC(=O)N2CCC(C(=O)OCC)CC2)nc2cc(S(N)(=O)=O)ccc21`, which inhibition is on record?
Answer: 6.66%

Question: For `COc1ccc(OC)c(NC(=O)c2sc3nc(C)cc(C)c3c2N)c1`, which inhibition is on record?
Answer: -3.47%

Question: Which inhibition does the source give for `O=C(OC12CC3CC(CC(C3)C1)C2)c1ccc(NCc2cc(O)ccc2O)cc1` here?
Answer: 70.4% (active)

Question: For `CCCn1c2ccccc2c2cnn(CC(=O)NCCCN3CCCCC3CC)c(=O)c21` (centres undefined), which inhibition is on record?
Answer: 12.7%

Question: For `Cc1ccc(CNC(=O)CCN2C(=O)[C@@H]3Cc4ccccc4CN3C2=O)cc1`, which inhibition is on record?
Answer: -9.51%

Question: Which inhibition does the source give for `Cc1cc(C(=O)CSc2nc(N)cc(=O)[nH]2)c(C)n1-c1cccc(F)c1` here?
Answer: 56.6% (active)

Question: For `CN(Cc1ccc(CNC[C@H]2O[C@@H](n3cnc4c(N)ncnc43)[C@H](O)[C@@H]2O)o1)S(C)(=O)=O`, which inhibition is on record?
Answer: -0.83%

Question: For `CN(C)c1cc[n+](Cc2ccccc2)cc1`, which inhibition is on record?
Answer: 55.3% (active)

Question: With `CCN(CC(=O)Nc1cc(Cl)ccc1C)C(=O)CSCc1ccccc1` as the compound, how does the inhibition read?
Answer: -4.34%

Question: With `COC(=O)C1CC2=C(CC(C)(C)CC2=O)N(c2ccccc2)C1=O` (centres undefined) as the compound, how does the inhibition read?
Answer: 4.81%

Question: For `Cc1cc(N2C(=O)C(=O)/C(=C(/O)c3ccccc3)C2c2cccc(Br)c2)no1` (centres undefined), which inhibition is on record?
Answer: 7.53%

Question: With `COc1cccc2cc(C(N)=O)/c(=N\NC(=O)c3ccccc3)oc12` as the compound, how does the inhibition read?
Answer: 61.3% (active)

Question: For `CSc1ncccc1C(=O)Nc1nc2ccc(F)cc2s1`, which inhibition is on record?
Answer: 56.9% (active)

Question: Which inhibition does the source give for `COc1ccccc1N1CCN(C(=O)c2cc(=O)c3cc(C)ccc3o2)CC1` here?
Answer: 7.53%

Question: With `O=C(Nc1ccc(S(=O)(=O)Nc2nccs2)cc1)c1cc(-c2ccncc2)nc2ccccc12` as the compound, how does the inhibition read?
Answer: 0.2%

Question: With `COc1cc(C(F)(F)F)c(C(=O)N(C)c2ccc(Cl)cc2)cn1` as the compound, how does the inhibition read?
Answer: 0.82%

Question: With `CC(C)(C)OC(=O)C[C@H]1C/C=C\C[C@@H](CC(=O)N[C@H](CO)Cc2ccccc2)C(=O)NC[C@@H](c2ccccc2)OC1=O` as the compound, how does the inhibition read?
Answer: 4.33%

Question: For `CC(=O)NCC(=O)N(C)C(C(=O)Nc1ccc2c(c1)OCCO2)c1ccccc1` (centres undefined), which inhibition is on record?
Answer: -14.5%

Question: Which inhibition does the source give for `Cc1ccc(C)c(NS(=O)(=O)c2c(C)[nH]c(C)c2C(=O)N2CCCCC2)c1` here?
Answer: -12.2%

Question: Which inhibition does the source give for `CC/C(O)=C1\C(=O)CC(C)(C)CC1=NCCc1nc2ccccc2[nH]1` here?
Answer: 25.2%

Question: With `N#CCC(=O)Nc1ccc(C(=O)OCC(=O)Nc2sc3c(c2C#N)CCCC3)cc1` as the compound, how does the inhibition read?
Answer: -9.19%

Question: With `COc1ccc(CNC(=O)CN(c2ccc(OC)c(Cl)c2)S(=O)(=O)c2ccc(C)cc2)cc1` as the compound, how does the inhibition read?
Answer: -11.6%

Question: For `COc1ccc2c(c1)CCNC2Cc1ccc(OC)c(O)c1` (centres undefined), which inhibition is on record?
Answer: 7.38%

Question: Which inhibition does the source give for `Cc1ccc(C(CNC(=O)Nc2cccc(C)c2)N2CCN(C)CC2)cc1` (centres undefined) here?
Answer: 44.3%

Question: Which inhibition does the source give for `C=CCn1cc(C(=O)NCc2ccc(Cl)cc2)c(=O)c2cc(S(=O)(=O)N(CC)CC)ccc21` here?
Answer: 9.9%

Question: Which inhibition does the source give for `CC(=NCc1ccco1)c1c(C(F)(F)F)[nH]n(-c2nc3ccccc3s2)c1=O` here?
Answer: -17.2%

Question: For `CC(C)c1ccc(/C=C/C(=O)NCCCN2CCOCC2)cc1`, which inhibition is on record?
Answer: -8.47%

Question: For `Cn1c(=O)c2c(nc(OCc3cccnc3)n2Cc2ccccc2)n(C)c1=O`, which inhibition is on record?
Answer: 8.04%

Question: Which inhibition does the source give for `O=C(Nc1cc2c3c(c1)C1CCCC1CN3CC1CCCC21)c1ccc([N+](=O)[O-])cc1` (centres undefined) here?
Answer: 72.5% (active)

Question: With `CC(C)(C)c1ccc(Oc2ccc(N)cc2)cc1` as the compound, how does the inhibition read?
Answer: 76.2% (active)

Question: Which inhibition does the source give for `CC(=O)c1ccc(NC(=O)Cn2c(=O)oc3ccccc32)cc1` here?
Answer: 11.6%

Question: With `COc1ccc(Cc2nnc(SC)[nH]c2=O)cc1` as the compound, how does the inhibition read?
Answer: -8.83%

Question: For `CCN(CC)S(=O)(=O)c1ccc(N(C)Cc2cccc(OC)c2OC)nc1`, which inhibition is on record?
Answer: 1.8%

Question: With `C=CCn1c(Oc2ccc(C(=O)OC)cc2)nc2c1c(=O)n(C)c(=O)n2C` as the compound, how does the inhibition read?
Answer: 1.23%

Question: For `CC(=O)OC(C)C[N+](C)(C)C` (centres undefined), which inhibition is on record?
Answer: 15.8%

Question: Which inhibition does the source give for `Cc1cccc(C)c1NC(=S)N1CCCCCC1` here?
Answer: 3.64%

Question: For `COc1ccccc1CNC(=O)C1CCN(S(C)(=O)=O)CC1`, which inhibition is on record?
Answer: -3.13%

Question: For `Cc1oc2c(c1C(=O)N1CCOCC1)C(=O)c1ccccc1C2=O`, which inhibition is on record?
Answer: 87% (active)

Question: Which inhibition does the source give for `CCC1=[N+]([O-])C(C)(/C(C)=N\O)N(O)C1(C)C` (centres undefined) here?
Answer: 17.9%

Question: With `O=C(CN(C(=O)c1csnn1)c1cccc(Cl)c1)NC1CCCC1` as the compound, how does the inhibition read?
Answer: -16.6%

Question: For `CSc1ccccc1NC(=O)Cc1ccc(Br)cc1`, which inhibition is on record?
Answer: 1.53%

Question: Which inhibition does the source give for `C=CCNC(=S)/N=c1/ccccn1Cc1ccccc1` here?
Answer: 67.3% (active)

Question: With `COc1ccccc1C(=O)Nc1ccnn1C1CCN(Cc2cnn(C)c2)CC1` as the compound, how does the inhibition read?
Answer: 8.85%

Question: With `CC(C)N(C(=O)CN1CCN(S(=O)(=O)c2ccc(Br)s2)CC1)C(C)C` as the compound, how does the inhibition read?
Answer: -1.96%

Question: Which inhibition does the source give for `Brc1ccc2nc(N3CCCC3)sc2c1` here?
Answer: -88.5%

Question: For `Cc1cc([N+](=O)[O-])c(-c2ccc(/C=N/n3cnnc3)o2)cc1Cl`, which inhibition is on record?
Answer: 95.2% (active)

Question: For `CCCCNc1nc2c(c(=O)[nH]c(=O)n2C)n1CCOc1ccccc1`, which inhibition is on record?
Answer: -15.8%

Question: With `CCOc1ccc(-n2c(O)c(/C=N/Nc3nc(C)cc(C)n3)c3ccccc3c2=O)cc1` as the compound, how does the inhibition read?
Answer: 61.7% (active)

Question: With `COc1ccc(Cn2c(=O)cc(C)[nH]c2=S)cc1` as the compound, how does the inhibition read?
Answer: 8.5%
